In PubChem BioAssay (NCATS):
Where “and” joins values, the source holds several entries; their conditions need not be identical. Equal values may be shown once. Records with an inconclusive call do not appear. Calls of active or inactive are those of the source. Unless noted, calls come from the whole dose curve; as a rule, active = well fitted curve in the direction sought with a large enough effect; inconclusive = small, poorly fitted or top-dose-only effect, or another doubt; inactive = no such curve, though single readings can be large; an effect the other way counts as inactive or inconclusive.

How the values were obtained:
[1] = Cell Viability - BJ (AID 421; calls by dose curve;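 note: potency is the fitted concentration of half-maximal effect; cells exposed to compound for 40 hours at 37 °C before readout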); conditions: BJ fibroblast viability, qHTS
How it was run: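 Normal human BJ foreskin fibroblasts, 1500/well in complete medium, treated 40 hr at 37 °C. Cellular ATP by CellTiter-Glo luminescence; normalized to DMSO and 100 uM tamoxifen, AC50 from Hill fit.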

[2] = Cell Viability - MRC5 (AID 434; calls by dose curve;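 note: potency is the fitted concentration of half-maximal effect; potency reflects cytotoxicity seen as loss of intracellular ATP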); conditions: MRC5 lung fibroblast viability, qHTS
How it was run: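 qHTS cytotoxicity in human lung fibroblast MRC5 cells; 40 hr treatment, 37 °C; cellular ATP by luciferase luminescence; DMSO = 0%, 100 uM tamoxifen = 100% inhibition; Hill-fit AC50.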

[3] = Cell Viability - SK-N-SH (AID 435; calls by dose curve;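 note: potency is the fitted concentration of half-maximal effect; compound exposure lasted 40 h at 37 °C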); conditions: SK-N-SH neuroblastoma cell viability qHTS
How it was run: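 SK-N-SH human neuroblastoma cells (1500/well) were exposed to compounds in complete medium for 40 h at 37 °C, and intracellular ATP was then measured by CellTiter-Glo luminescence. AC50 was taken from Hill fits, normalized to DMSO and 100 uM tamoxifen.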

[4] = Cell Viability - N2a (AID 540); conditions: N2a mouse neuroblastoma cell viability; activity change, negative = cytotoxicity: at 92.2 µM (top of the series); note: nearly all actives have a fitted effect of over 45% in size; note: potency is the fitted concentration of half-maximal effect;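 for activity change, negative = cytotoxicity: plate controls were DMSO alone for no effect and tamoxifen control for full effect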
How it was run: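 Luminescent ATP signal (CellTiter-Glo, 20 min at room temperature) served as the viability read-out after N2a cells were treated with compounds for 40 hours at 37 °C. Concentration-response data were fitted to the Hill equation for AC50.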

[5] = Cell Viability - SH-SY5Y (AID 544); conditions: SH-SY5Y neuroblastoma cell viability; viability change, negative = cytotoxic: at 92.2 µM (top of the series); note: nearly all actives have a fitted effect of over 55% in size; note: potency is the fitted concentration of half-maximal effect
How it was run: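 Luminescent ATP read-out (CellTiter-Glo) measures loss of viable SH-SY5Y neuroblastoma cells after 40 hr compound exposure at 37 °C. AC50 values derive from standard Hill modelling of qHTS concentration-response data.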

[6] = Cell Viability - Renal Proximal Tubule (AID 545); conditions: renal proximal tubule cells viability, primary cells of rat origin; activity change, negative = cytotoxicity: at 91.7 µM (top of the series); note: nearly all actives have a fitted effect of over 40% in size
How it was run: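 Primary rat renal proximal tubule cells (1000/well) were treated with compounds for 40 hr at 37 °C in complete medium. Intracellular ATP was measured by CellTiter-Glo luminescence, and AC50 values came from Hill-equation fits of concentration-response data.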

[7] = Cellular Toxicity (caspase-3) HepG2 (AID 654); conditions: HepG2 caspase-3 activation, luminescence; series mostly up to 92.2 µM;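 note: cells exposed to compound for 16 hours before reading; 0% = DMSO alone and 100% = caspase signal from 100 µM tamoxifen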
How it was run: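 Cells plated 5 hr at 37 °C, compound added, incubated 16 hr at 37 °C. Caspase-Glo 3/7 reagent followed, 20 min at room temperature, then luminescence read. Activation scored as signal increase; AC50 from Hill fit.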

[8] = Cellular Toxicity (caspase-3) HUV-EC-C (AID 656); conditions: HUV-EC-C cells, caspase-3 activation (apoptosis); series mostly up to 92.2 µM
How it was run: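 HUV-EC-C endothelial cells, 1000/well, were pre-incubated 5 hr at 37°C, then exposed to compounds for 16 hr at 37°C. Caspase-Glo 3/7 luminescence was read after 20 min at room temperature. AC50 came from Hill fits, normalized to DMSO and 100 uM tamoxifen.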

[9] = Cellular Toxicity (caspase-3) Mesangial (AID 660); conditions: mesangial cells, normalized: DMSO 0%, 100 µM tamoxifen 100%; at 91.7 µM (top of the series);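 note: combined caspase 3 and 7 activity read by Caspase-Glo luminescence; cells exposed to compound for 16 h before the caspase read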
How it was run: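 Mesangial cells, 1000/well, 5 h settle at 37 °C; compound 16 h, 37 °C; Caspase-Glo 3/7 reagent 20 min RT; luminescence. Norm.: DMSO = 0%, tamoxifen 100 uM = 100%. AC50, Hill fit.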

[10] = Cellular Toxicity (caspase-3) N2a (AID 665); conditions: N2a cells, luminescence; Potency: caspase-3 activation; series mostly up to 92.2 µM;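 note: compound exposure lasted 16 h at 37 °C before readout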
How it was run: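 N2a cells, 1500/well, 5 h settle at 37 °C; cpd 16 h, 37 °C; Caspase-Glo 3/7, 1 h RT; luminescence. Norm: DMSO = 0, 10 uM staurosporine = 100%. AC50, Hill fit.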

[11] = Cellular Toxicity (caspase-3) NIH 3T3 (AID 666); conditions: NIH 3T3 caspase-3 activation, apoptosis/toxicity; series mostly up to 92.2 µM;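 note: caspase signal read after 16 h compound exposure; 0% = DMSO basal and 100% = 100 µM tamoxifen stimulation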
How it was run: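 Luminescence from aminoluciferin released by caspase-3/7 cleavage of a peptide substrate served as read-out. Mouse fibroblast NIH 3T3 cells were exposed to compounds over a concentration range for 16 hours, and AC50 values came from standard Hill modelling.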

[12] = Cellular Toxicity (caspase-3) Renal Proximal Tubule (AID 667); conditions: renal proximal tubule cells, primary cells freshly taken from rat, solvent-only wells 0%, staurosporine 100%; series mostly up to 91.7 µM;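 note: cells exposed to compound for 16 hours at 37 °C before detection; 0% = DMSO basal and 100% = 10 µM staurosporine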
How it was run: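 Primary rat proximal tubule cells, 1000/well, 5 h plating at 37 °C, then compound 16 h at 37 °C. Caspase-Glo 3/7 reagent, 1 h RT, luminescence. Normalized to DMSO (basal) and 10 uM staurosporine (100%); Hill-fit AC50.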

[13] = Cell Viability - LYMP1-003 - Assay at 24 hr (AID 963); conditions: LYMP1-003 lymphoblastoid cell viability; series mostly up to 92.2 µM; note: potency is the fitted concentration of half-maximal effect;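 for viability change, negative = cytotoxic: plate controls were DMSO only for no effect and tetraoctylammonium bromide positive control for full effect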
How it was run: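 Cells seeded at 2500/well, 5 hr at 37 C; compounds added; 24 hr at 37 C; CellTiter-Glo added, 30 min room temperature; luminescence read. Decrease in ATP taken as cytotoxicity, AC50 from Hill modelling.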

[14] = target: Peroxisome proliferator-activated receptor alpha (Homo sapiens) (UniProt Q07869); test: qHTS assay for small molecule agonists of the peroxisome proliferator-activated receptor alpha (PPARalpha) signaling pathway (AID 651778); conditions: PathHunter PPARalpha complementation, chemiluminescence, 6 h; max response: stronger effect = higher value; note: % of control where 0% means no effect
How it was run: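 Chemiluminescence from complemented enzyme reported PPARalpha activation in cells after 6 hr of compound treatment at 37 C. The detection reagent was incubated for 60 min at room temperature, and compounds were scored as agonists.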

[15] = qHTS assay for cell viability of HEK293 cells (AID 743288); conditions: ATP luminescence (CellTiter-Glo), 18 h; max response: stronger effect = lower value; note: nearly all actives have a fitted effect of over 50% in size; note: potency is the fitted concentration of half-maximal effect; for max response: % is set by controls: 0 for no effect and ±100 for the full control effect
How it was run: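 Parental HEK293 cells were seeded at 2,000 cells/well, rested at least 5 h at 37 C, then exposed to compounds in DMSO for 18 h at 37 C. Viability was read as ATP-dependent luciferase luminescence after 30 min at room temperature.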

[16] = qHTS assay for cell viability of the p53RE-bla HCT-116 cell line (AID 743292); conditions: p53RE-bla HCT-116 viability, ATP luminescence, 16 h; series mostly up to 95 µM; note: nearly all actives have a fitted effect of over 55% in size; note: potency is the fitted concentration of half-maximal effect; for activity change, negative = cytotoxicity: % is set by controls: 0 for no effect and ±100 for the full control effect
How it was run: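 ATP-based luminescence, 16 h compound exposure at 37 C, p53RE-bla HCT-116 cells at 4,000/well.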

[17] = NFAT Signaling Pathway (AID 444; active = well fitted curve in either direction with a large enough effect, not every such curve was filed as active;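 note: carbachol stimulus at about its EC50 of 1 µM final; % is set by controls: 0 for no effect and ±100 for the full control effect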); conditions: Jurkat NFAT-bla M1, carbachol, beta-lactamase ratio, 5 h; at 17.2 µM (top of the series) unless noted
How it was run: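 Read-out: CCF4 FRET ratio (460 nm/530 nm) after 1 h RT dye loading, used for %activity and AC50 from titration series. Cells: Jurkat NFAT-β-lactamase/M1 line, treated with compound plus 1 uM carbachol for 5 h, 37 °C.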

[18] = Stat Signaling Pathway (AID 446; active = well fitted curve in either direction with a large enough effect, not every such curve was filed as active;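 note: ME-180 cervical cancer cells given 40 pM IL-6 alongside compound; SIE-controlled beta-lactamase reporter measured as 460/530 nm FRET emission ratio; % is set by controls: 0 for no effect and ±100 for the full control effect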); conditions: ME-180 SIE beta-lactamase reporter, IL-6 stimulated, 5 h; at 17.2 µM (top of the series) unless noted
How it was run: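 ME-180 cells carrying a SIE-driven beta-lactamase reporter are stimulated with 40 pM IL-6 for 5 h at 37C in the presence of compound. The 460/530 nm FRET substrate ratio is read after 2.5 h at RT. Data are normalised to 300 pM IL-6 and to 125 nM JAK inhibitor controls.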

[19] = target: Glucocorticoid receptor (Homo sapiens) (UniProt P04150); test: GR-GFP Redistribution (AID 450;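 active = compounds whose dose series gives a full or clear partial fitted curve of increased nuclear translocation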; note: potency is the fitted concentration of half-maximal effect); conditions: U2OS GR-GFP nuclear translocation, laser cytometry, 2 h; series mostly up to 20.6 µM
[20] = target: Cytochrome P450 3A4 (Homo sapiens) (UniProt P08684); test: qHTS Assay for Activators of Cytochrome P450 3A4 (AID 885); conditions: recombinant CYP3A4, Luciferin-PPXE luminescence, 60 min; series mostly up to 57.1 µM; note: nearly all actives have a fitted effect of over 65% in size
How it was run: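 Human CYP3A4 (20 nM) with Luciferin-PPXE at 25 uM (its KM) in 200 mM KPO4; 10 min compound preincubation, then NADPH regeneration and 60 min reaction at RT. Luciferin read by luminescence; normalized to 57 uM ketoconazole full inhibition.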

Peroxisome proliferator-activated receptor alpha (Homo sapiens), sequence (Q07869 whole entry, looked up): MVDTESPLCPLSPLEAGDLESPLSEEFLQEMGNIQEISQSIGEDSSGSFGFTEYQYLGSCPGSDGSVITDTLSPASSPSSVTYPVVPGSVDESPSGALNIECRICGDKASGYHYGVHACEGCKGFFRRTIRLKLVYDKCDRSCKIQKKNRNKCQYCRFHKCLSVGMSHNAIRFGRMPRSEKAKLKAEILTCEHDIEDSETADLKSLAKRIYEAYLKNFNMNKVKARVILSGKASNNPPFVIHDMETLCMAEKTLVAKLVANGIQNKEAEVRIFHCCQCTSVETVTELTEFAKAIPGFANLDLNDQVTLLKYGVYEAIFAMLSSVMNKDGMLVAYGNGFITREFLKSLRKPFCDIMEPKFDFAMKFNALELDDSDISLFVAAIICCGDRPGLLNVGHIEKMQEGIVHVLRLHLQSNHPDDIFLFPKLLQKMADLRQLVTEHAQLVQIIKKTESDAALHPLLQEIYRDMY
Glucocorticoid receptor (Homo sapiens), sequence (P04150 whole entry, looked up): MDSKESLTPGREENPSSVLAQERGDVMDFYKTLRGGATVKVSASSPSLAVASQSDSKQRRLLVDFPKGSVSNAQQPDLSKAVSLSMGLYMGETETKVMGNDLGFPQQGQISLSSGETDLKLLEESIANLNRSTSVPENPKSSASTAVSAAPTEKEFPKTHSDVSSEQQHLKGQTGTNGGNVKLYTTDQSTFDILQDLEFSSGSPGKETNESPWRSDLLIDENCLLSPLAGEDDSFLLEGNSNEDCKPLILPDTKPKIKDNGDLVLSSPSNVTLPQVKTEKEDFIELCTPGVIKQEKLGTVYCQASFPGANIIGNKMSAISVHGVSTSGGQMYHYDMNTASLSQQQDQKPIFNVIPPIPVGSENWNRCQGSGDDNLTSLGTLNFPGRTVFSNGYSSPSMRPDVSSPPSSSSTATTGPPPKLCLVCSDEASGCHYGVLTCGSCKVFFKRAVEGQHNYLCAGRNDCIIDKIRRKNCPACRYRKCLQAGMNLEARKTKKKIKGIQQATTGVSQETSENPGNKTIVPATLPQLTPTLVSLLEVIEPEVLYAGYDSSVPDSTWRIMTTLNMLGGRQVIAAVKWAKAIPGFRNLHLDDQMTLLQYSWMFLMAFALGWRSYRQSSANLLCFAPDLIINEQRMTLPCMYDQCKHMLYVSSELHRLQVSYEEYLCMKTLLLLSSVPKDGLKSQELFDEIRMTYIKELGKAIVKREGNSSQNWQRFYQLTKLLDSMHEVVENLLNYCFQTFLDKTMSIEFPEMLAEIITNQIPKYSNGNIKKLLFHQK
Cytochrome P450 3A4 (Homo sapiens), sequence (P08684 whole entry, looked up): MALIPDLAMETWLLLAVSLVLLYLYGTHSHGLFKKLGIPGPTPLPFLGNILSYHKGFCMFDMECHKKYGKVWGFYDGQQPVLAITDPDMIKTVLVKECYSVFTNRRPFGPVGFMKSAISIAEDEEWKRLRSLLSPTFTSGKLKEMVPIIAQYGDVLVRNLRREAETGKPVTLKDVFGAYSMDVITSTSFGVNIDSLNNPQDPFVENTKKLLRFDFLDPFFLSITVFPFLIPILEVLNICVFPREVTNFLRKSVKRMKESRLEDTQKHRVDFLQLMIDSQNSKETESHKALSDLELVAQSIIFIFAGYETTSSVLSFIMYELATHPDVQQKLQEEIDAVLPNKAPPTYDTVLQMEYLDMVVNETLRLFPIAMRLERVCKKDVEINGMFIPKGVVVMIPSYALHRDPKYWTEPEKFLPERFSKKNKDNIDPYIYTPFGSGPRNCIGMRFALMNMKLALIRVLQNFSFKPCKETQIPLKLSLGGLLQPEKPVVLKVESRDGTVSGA

O=Cc1ccc(Cl)c(Cl)c1
inactive: Potency [1] > 92 µM | Potency [2] > 92 µM | Potency [3] > 92 µM | Potency [4] | Potency [5] | Potency [6] | Potency [7] | Potency [8] | caspase-3 activation [9] -1.53% | Potency [10] | Potency [11] | outcome [12] | Potency [13] | max response [14] 1.8% | max response [15] -7.75% | Potency [16]

COc1cccc(-c2nc(NCc3ccco3)c3ccccc3n2)c1O
inactive: activity change, negative = inhibition [17] 7.35% | activity, negative = inhibition [18] -8.59% | Potency [19] > 20.6 µM

CCC(C)Nc1ccc(NC(C)CC)cc1 (centres undefined)
active: Potency [1] 14 µM | Potency [2] 20.7 µM | Potency [3] 8.73 µM | Potency [4] 15.8 µM | Potency [5] 5.01 µM | activity change, negative = cytotoxicity [6] -100% | Potency [13] 12.6 µM | Potency [15] 28.2 µM | Potency [16] 35.5 µM and 28.2 µM
inactive: Potency [7] | Potency [8] | caspase-3 activation [9] -4.04% | Potency [10] | outcome [12] | Potency [20] | max response [14] -4.78% and -5%

COc1ccccc1-c1nnc2sc(C3CCCCC3)nn12
inactive: activity change, negative = inhibition [17] -6.47% | activity, negative = inhibition [18] 8.63% | Potency [19] > 20.6 µM

Cc1cc(OCCN2CCCCC2)nc2ccccc12
inactive: activity change, negative = inhibition [17] -29.3% | activity, negative = inhibition [18] 9.41% | Potency [19] > 20.6 µM

C/C=C1\C(=O)C[C@H]2[C@@H]3CCC4=CC(=O)CC[C@]4(C)[C@H]3CC[C@]12C
active: activity change, negative = cytotoxicity [4] -114% | viability change, negative = cytotoxic [5] -80.2%
inactive: Potency [1] > 92 µM | Potency [2] > 92 µM | Potency [7] | Potency [8] | caspase-3 activation [9] 1.02% | Potency [10] | Potency [11] | outcome [12] | Potency [13] | max response [14] -3.35% | Potency [16]
